The full list was thinned out, with hits kept by preference.
Tgondii IFNg: blocks Toxoplasma gondii growth in the presence of IFN-gamma. activity change, negative = inhibition, % (no concentration beside the values). actives 3.8% (n = 69,000). AID 1259416. Toxoplasma gondii growth in IFN-gamma-treated host cells; active compounds read low; in the data active = activity change below about -70%, passing the limit was not always enough;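 also: host cells are HeLa cells infected with Toxoplasma gondii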
* hit, by the source's call; i = inactive; ! = a repeat was not active.

SMILES	Tgondii IFNg
COc1nccnc1-c1c[nH]c2ccc(C)cc12	138
CCc1ccccc1NC(=O)N1CCC(c2nc(C(=O)N(C)C)c(C)o2)CC1	61
CO[C@H]1CN(C)C(=O)c2cc(NC(=O)C3CC3)ccc2OC[C@H](C)N(Cc2cc(F)ccc2F)C[C@@H]1C	-72*
CCCn1ncc(C(=O)NCc2ccc(-c3noc(C)n3)cc2)c1C	-14
COc1cccc(CNC(=O)Nc2ccc(-c3nc(-c4ccccc4)co3)cc2)c1	72
Cc1cccc(Nc2nc(-c3nnc(-c4cccc(C)c4)o3)nc3ccccc23)c1	-24
CC(=O)NCCc1csc(-c2ccc(Cl)cc2)n1	50
CC(C)COc1ccccc1CN(C)C(=O)CN1CCCC1	4
COc1cc(C(=O)NCCCn2ccnc2C)nc(OC)n1	-11
Cc1ccc(NCN2C(=O)CSC2=O)c(C)c1	-88*
CC(=O)N1CCCn2cnc(CNc3ncccn3)c2C1	13
Cc1ccc(OCCN(C)Cc2ccccc2O)c(C)c1	-47
COc1ccc(CCN(C)CCCC(C#N)(c2cc(OC)c(OC)c(OC)c2)C(C)C)cc1OC (centres undefined)	-47
Cc1oc(-c2ccccc2)nc1Cc1noc(COc2ccccc2)n1	-36
CC(C)c1ccc(N2CC3(CCN(Cc4ccccc4)CC3)OC2=O)cc1	-29
CNC(=O)[C@H]1C[C@@H]2CCN(C(=O)N(C)C)C[C@H]2O1	122
CC[C@@]1(O)C(=O)OCc2c1cc1n(c2=O)Cc2cc3c(CN(C)C)c(O)ccc3nc2-1	-78*
COc1ccc(NC(=O)c2ccc(-n3c(C)ccc3C)cc2)c(OC)c1	14
CC1CCN(S(=O)(=O)c2ccc3c(c2)CCC(=O)N3CC(=O)NCc2ccccc2)CC1	-11
CN1CCOCC12CCN(C(=O)c1cn(C)cn1)CC2	3
O=C(c1cccs1)N1CCOCC2(C1)CN(c1cccnc1)C(=O)CO2 (centres undefined)	-3
COc1cccc2c1C(=O)c1c(O)c3c(c(O)c1C2=O)C[C@@](O)(C(=O)CO)C[C@@H]3O[C@H]1C[C@H](N)[C@H](O)[C@H](C)O1	-78*
Cc1ccc(C)c(-c2nc(CSc3nc4c(=O)[nH]cnc4n3-c3ccccc3)c(C)o2)c1	-80*
N#C/C(=C1/SCC(c2ccccc2Cl)S1)n1ccnc1 (centres undefined)	8
CN(Cc1cc(C(C)(C)C)n[nH]1)C(=O)c1cnnn1-c1ccccc1	1
SMILES	Tgondii IFNg
COc1cc(NC(=O)Nc2ccc(-c3nc(-c4ccccc4)co3)cc2)cc(OC)c1OC	-88*
O=C(CCS(=O)(=O)c1ccc(Cl)c(Cl)c1)OCC(=O)c1ccccc1	3
Cc1cccnc1CN1CCC2(CC(NC(=O)c3cnccn3)C2)C1 (centres undefined)	40
CCN1CC[C@H]2OC[C@H](C(=O)NCc3cnc(C)cn3)C[C@H]2C1	-54
Nc1ccc2c(c1)OCCOCCOCCOCCO2	-6
CCCCOc1cc(CC2CNC(=O)N2)ccc1OC (centres undefined)	-72*!
C=CCNC(=O)c1ccc(-c2cccc([N+](=O)[O-])c2)o1	67
CN1CCc2nc(NC(=O)CCc3ccc(S(N)(=O)=O)cc3)sc2C1	10
Cn1cnnc1SCC(=O)Nc1cccc2nsnc12	116
COc1cccc(CC(=O)N2CCC3(CC2)Nc2cc(OC)ccc2-n2cccc23)c1	-34
CC(=O)N(C)Cc1nc2ccccc2n1CCCCOc1ccccc1Cl	-40
COc1cc2cc(CN3CCCC(CO)(CO)C3)c(=O)[nH]c2cc1OC	1
CC(C)N=C(N)/N=C(\N)Nc1ccc(Cl)cc1	12
COc1ccc(C)cc1NC(=O)Cn1c(=O)cc(C(=O)N2CCCC2)c2ccccc21	5
CSc1ccc(C2c3[nH]c4ccccc4c3CCN2C(=O)CCc2cccs2)cc1 (centres undefined)	-85*
CCN(CC)c1ncnc2c1cnn2CC(=O)NCc1ccc2c(c1)OCO2	-64
C#CCNS(=O)(=O)c1cc(OCC(F)(F)F)ccc1OCC(F)(F)F	-2
CCOc1ccccc1Nc1nc(-c2nnc(-c3cccc(C)c3)o2)nc2ccccc12	-51
Cc1ccc(-c2nc3c(s2)CN(S(=O)(=O)c2cccc(Cl)c2C)CC3)cc1	-76*
Cc1cnc2c(Cl)c(C(=O)N3CCCC4(CC3)CNC(=O)O4)nn2c1 (centres undefined)	26
CC(c1cccc(-c2ccc[nH]c2=O)c1)N1CCCC1 (centres undefined)	3
COc1ccc(CC2(CO)CCN(c3ncnc4c3CCC4)CC2)cc1	-50
Cc1ncc(-c2ccc3c(c2)OCO3)c(-c2cccnc2)n1	1
COC(=O)c1cnc(NN2C(=O)CCC2=O)nc1C(F)(F)F	65
CC(C)Cc1ccc(S(=O)(=O)N2CCN(C(=O)Cn3ccnc3)CC2)cc1	7
SMILES	Tgondii IFNg
CCOc1ccccc1-c1nc(Cn2ccn3nc(-c4ccccc4OC)cc3c2=O)c(C)o1	i
O=C(CCC1CCCC1)N1CCC2(CC1)Nc1ccc(Cl)cc1-n1cccc12	57
Cc1noc([C@@H]2C[C@@H]3OCC[C@@H]3N(C(=O)c3sccc3C)C2)n1	7
CCOc1ccc(CC(=O)N2CCC3(CC2)Nc2ccccc2-n2cccc23)cc1OCC	-7
S=C(NCc1csc2ccccc12)c1ccccc1	-78*
COc1ccc(-c2ccccc2C(N)=O)cc1Cl	7
c1ncn(Cc2cnc3n2CCN(Cc2ccoc2)C3)n1	0
COc1ccc(-c2nc(N3CCCC3)c3ccccc3n2)cc1	-63
CC(C)N1c2sc(-c3ccsc3)nc2CC1C(=O)NCCN(C)C (centres undefined)	-8
Cc1cnn(Cc2nc(-c3ccc(NC(=O)c4ccc(Cl)s4)cc3)oc2C)c1	63
CNC(=O)c1ccc(CNC(=O)Cc2c(C)[nH]c3c(C)ccc(C)c23)o1	5
Cc1nn(CC(=O)Nc2ccc(N3CCOCC3)cc2)c(C)c1Br	-4
N[C@@H]1CCCN(Cc2ccncc2)[C@H]1c1ccccc1F	0
O=C(NCCNc1cccnc1)C(=O)N1CCc2ccccc2C1	1
COc1ccc(Cl)cc1C(=O)NCCc1csc(-c2ccc(F)cc2)n1	-84*
C=CCn1c(=O)c2cnc(Nc3ccc(N4CCN(C)CC4)cc3)nc2n1-c1cccc(C(C)(C)O)n1	-71*
